Screens: PubChem BioAssay, Columbia University Molecular Screening Center
A selection: hits, their analogues and other compounds. The true share with any hit is near 1.7%.
IL1B cytotox = toxic to HUVEC cells under IL-1B stimulation. HUVEC cell count loss, Hoechst imaging, IL-1B stimulated. cell count reduction, % at 2 µM. 0.41% of 94,000 active. AID 845;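 active means cell count reduction more than 3 SD above the screen-wide mean, cut at about 70% in these data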
E-sel TNF inh = blocks E-selectin expression induced by TNF alpha; HUVEC TNFa-induced E-selectin immunofluorescence, high content; inhibition, % at 2 µM; 0.71% of 120,000 active;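 active means inhibition above the batch mean plus 3 SD, and confirmed as a hit on visual image review, cut at about 43% in these data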
NFkB transloc inh = blocks IL-1B driven NFkB nuclear translocation in HUVEC cells; 0.43% of 94,000 active; HUVEC IL-1B NFkB p65 nuclear translocation imaging; AID 796; inhibition, % at 2 µM;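 active means inhibition above about 30% together with a positive call from visual inspection of the well image, limit read from the data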;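 further: nuclear over cytoplasmic p65 intensity ratio measured by imaging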
TNFa cytotox = toxic to HUVEC cells under TNF alpha stimulation; HUVEC TNFalpha-stimulated, Hoechst cell count, imaging; cell count reduction, % at 2 µM; 0.17% of 93,000 active; AID 848;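 active means cell count reduction exceeding the screen mean by over 5 SD, scaled to untreated wells per plate, cut at about 78% in these data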;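 further: cells counted after 24 h of TNF alpha exposure following the 1 h pretreatment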
IL1B NFkB pot = enhances IL-1B driven NFkB nuclear translocation; HUVEC IL-1B NFkB p65 nuclear translocation imaging; activation, % at 2 µM; 0.3% of 94,000 active; AID 819;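 active means activation above 40%, about the mean plus 3 SD, also judged a hit on visual image review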;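 further: percent activation is computed from the nuclear over cytoplasmic p65 intensity ratio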
VCAM1 TNFa inh = reduces TNF alpha induced VCAM1 expression in HUVEC | HUVEC TNFa-induced VCAM-1 immunofluorescence, high-content imaging | inhibition, % at 2 µM | 0.48% of 95,000 active | AID 802;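 active means inhibition above the batch mean plus 3 SD, with images confirmed as a hit by eye, cut at about 37% in these data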
Hits are given with their value; 0 = inactive; ? = inconclusive; - = no result shown.

SMILES | IL1B cytotox | E-sel TNF inh | NFkB transloc inh | TNFa cytotox | IL1B NFkB pot | VCAM1 TNFa inh
O=C(CN1CCN(S(=O)(=O)c2ccc3ccccc3c2)CC1)Nc1ccc2c(c1)CCC2 | - | 0 | - | - | - | -
CCOC(=O)n1c(=O)n(Cc2ccc(Cl)c(Cl)c2)c2ccccc21 | 0 | 0 | 0 | 0 | 0 | 0
C=CCNC(=S)NNC(=O)c1ccncc1 | - | 0 | - | - | - | -
CCOC(=O)N1CCN(C(=S)NC(=O)c2cncc(Br)c2)CC1 | - | 89 | - | - | - | -
CCCN1CCC(N2CCCC(C(=O)O)C2)CC1 (stereo not drawn) | - | 0 | - | - | - | -
CCn1c(SCC(=O)Nc2cc(C)on2)nc2sc3c(c2c1=O)CCCC3 | 83 | 0 | 96 | 0 | 0 | 0
CCc1ccc(NC(=O)Cn2cccc2)cc1 | - | 0 | - | - | - | -
C=CCc1ccccc1OCC(O)CNC (stereo not drawn) | 0 | 0 | 0 | 94 | 0 | 56
COc1cc(CNC2CCCC2)cc(OC)c1 | 0 | 0 | 0 | 0 | 0 | 0
O=C(CN(CC1CCCO1)C(=O)CCC(=O)Nc1nccs1)NCC1CCCO1 (stereo not drawn) | 0 | 0 | 0 | 0 | 0 | 0
COc1ccc(C(=O)n2c(SC)nc3cc4c(cc32)OCCO4)cc1 | 0 | 0 | 0 | 0 | 0 | 0
COc1cc2c(O)c3c(c(-c4ccc5c(c4)OCO5)c2cc1OC)C(=O)OC3 | 0 | - | 0 | 0 | 0 | 91
CCOC(=O)c1ccc(Nc2cc(C)nc(N3CCOCC3)n2)cc1 | 0 | 67.3 | 0 | 0 | 0 | 0
CCOC(=O)c1oc2ccccc2c1NC(=O)Cc1cccs1 | 0 | - | 0 | 0 | 0 | 83
COc1ccc(S(=O)(=O)Nc2nc3n(n2)C(c2ccc(Cl)cc2)CC(=O)N3)cc1 (stereo not drawn) | 0 | 0 | 0 | 0 | 0 | 39
O=C(CSc1nnc(-c2cccs2)n1-c1ccccc1)N1CCOCC1 | 0 | 0 | 0 | 0 | 0 | 0
COc1ccc(C2C(C#N)=C(C)NC3=C2C(=O)c2ccccc23)cc1 (stereo not drawn) | - | - | - | 0 | - | 0
COC(=O)CCS(=O)(=O)c1ccc(Cl)cc1 | 0 | 0 | 0 | 0 | 0 | 0
CC1=C([N+](=O)[O-])C(c2ccccc2)C2=C(N1)c1ccccc1C2=O (stereo not drawn) | 0 | 0 | 0 | 0 | 0 | 44.4
COc1ccc2cc3cc(C(=O)Nc4ccccc4N4CCN(C)CC4)oc3nc2c1 | 0 | 0 | 0 | 0 | 0 | 0
COc1ccc2[nH]c(C)c(CCNC(=S)Nc3cc(C)cc(C)c3)c2c1 | - | 0 | - | - | - | -
CC(/C=N/NC(=O)c1cc(-c2ccc(Cl)cc2)nc2ccccc12)=C\c1ccco1 | 0 | 0 | 0 | 0 | 0 | 80
CN(C)c1nc(C=C(C#N)C#N)c(Cl)n1-c1ccc(F)cc1 | - | 87 | - | - | - | -
N#Cc1cccc(-n2c(-c3ccccc3)nnc2-c2ccccc2)c1C#N | 0 | 100.0 | 0 | 0 | 0 | 0
CC(C)n1c(C(O)c2ccc3c(c2)OCO3)nc2ccccc21 (stereo not drawn) | - | 0 | - | - | - | -
SMILES | IL1B cytotox | E-sel TNF inh | NFkB transloc inh | TNFa cytotox | IL1B NFkB pot | VCAM1 TNFa inh
COCCOC(=O)c1[nH]c2c(c1C)C(=O)CC(c1ccccc1)C2 (stereo not drawn) | 0 | 0 | 0 | 0 | 0 | 56
O=C(NCC(c1ccco1)N1CCN(c2ccccc2)CC1)c1ccc2c(c1)OCO2 (stereo not drawn) | - | 0 | - | - | - | -
COc1ccc(C(=O)C(CN2CCOCC2)c2ccccc2)cc1 (stereo not drawn) | 0 | 0 | 0 | 0 | 0 | 51
CCOC(=O)C1=C(CSc2nc3c(cc2C#N)CN(C)CC3)OC(N)=C(C#N)C1c1ccccc1 (stereo not drawn) | 0 | - | 0 | 98.7 | 0 | ?
O=C(Cn1c(=O)n(CCCCC(=O)NC2CCCC2)c(=O)c2ccccc21)NCCC1=CCCCC1 | 0 | - | 40.5 | 0 | 0 | 0
O=C(c1cccc(F)c1)N1CCN(Cc2ccco2)CC1 | 0 | - | 0 | 0 | 40.5 | 0
Cn1cc([N+](=O)[O-])c(C(=O)N(Cc2ccccc2)Cc2ccccc2)n1 | - | 0 | - | - | - | -
Cc1ccc(C2/C(=C(\O)c3cnn(-c4ccccc4)c3C)C(=O)C(=O)N2CCN(C)C)o1 (stereo not drawn) | 0 | 0 | 0 | 90.8 | 0 | 0
Cn1c(=N)n(CC(O)c2ccco2)c2ccccc21 (stereo not drawn) | 0 | - | 0 | 0 | 0 | 0
O=C(CCc1ccccc1)Nc1ncn[nH]1 | 0 | - | 0 | 0 | 0 | 0
COc1cc(OC)c(NC(=O)c2ccco2)cc1Cl | 0 | 100 | 0 | 0 | 0 | 0
COc1cccc(-n2c(=O)c3c(C)c(C(=O)N(C)C)sc3n(CC(=O)NCC3CCCO3)c2=O)c1 (stereo not drawn) | - | 0 | - | - | - | -
O=C1CC(O)(C(F)F)Oc2ccc3ccccc3c21 (stereo not drawn) | 0 | 0 | 0 | 0 | 0 | 0
O=C(c1ccc(Cl)c(S(=O)(=O)NCc2ccco2)c1)N1CCN(c2ccc(F)cc2)CC1 | 0 | 0 | 36 | 0 | 0 | 0
Cc1ccc(Cc2cnc(NC(=O)/C(C#N)=C/c3ccc(-c4ccccc4[N+](=O)[O-])o3)s2)cc1 | 0 | 51 | 0 | 0 | 0 | 0
Cc1nc(=O)c(-c2ccccc2)c(C)n1-c1ccc(S(N)(=O)=O)cc1 | 0 | 99.9 | 0 | 0 | 0 | 0
Cc1cc(Cl)ccc1C(=O)C1CCCN(C(=O)c2cnsn2)C1 (stereo not drawn) | - | 0 | - | - | - | -
C=C1C(=O)C=C2CN(C(=O)c3ccccc3)[C@@](Cc3ccc(F)cc3)(C(=O)OC)[C@@H]12 | - | 99.7 | - | - | - | -
O=C(CN(CC1CCCO1)C(=O)CCC(=O)Nc1nccs1)NCc1ccc2c(c1)OCO2 (stereo not drawn) | 0 | 100 | 0 | 0 | 0 | 0
C=CCNC(=O)/C=C/c1cccs1 | - | 93.9 | - | - | - | -
O=C(/C=C/c1cccs1)c1ccc(NC(=O)c2cccc(Br)c2)cc1 | 0 | 0 | 0 | 0 | 0 | 0
COc1ccc(-n2nnnc2-c2cnc(N3CCCC3)nc2C(F)(F)F)cc1 | - | 100 | - | 0 | - | 0
COc1ccc(-c2cc3ccccc3oc2=O)cc1NC(=O)c1ccc(Br)o1 | 0 | 0 | 0 | 0 | 0 | 0
OC(c1ccc2c(c1)OCO2)c1nccc2ccccc12 (stereo not drawn) | 0 | 71.5 | 0 | 0 | 0 | 0
O=C1/C(=C/c2ccccn2)COc2ccccc21 | - | 0 | - | - | - | -
SMILES | IL1B cytotox | E-sel TNF inh | NFkB transloc inh | TNFa cytotox | IL1B NFkB pot | VCAM1 TNFa inh
O=C(OCc1cccc([N+](=O)[O-])c1)c1cnccn1 | - | 0 | - | - | - | -
c1ccc(NC2=NCCCCS2)cc1 | 0 | 54 | 0 | 0 | 0 | 0
O=C1C2CCCN2C(c2ccccc2)N1c1cccc(Cl)c1 (stereo not drawn) | 0 | 0 | 0 | 0 | 0 | 0
CC1C/C(=C/c2ccccn2)C(=O)/C(=C/c2ccccn2)C1 (stereo not drawn) | - | 100 | - | - | - | -
COc1cc(NC(=O)c2cc3ccccc3o2)c(OC)cc1Cl | 78 | 0 | 100 | 0 | 0 | 0
Cc1cc(C)c(N(C(=O)Cn2nnc3ccccc32)C(C(=O)NC(C)(C)C)c2ccsc2)c(C)c1 (stereo not drawn) | 0 | 0 | 0 | 0 | 0 | 0
CCOC(=O)N1CCC(NC(=O)CN2C(=O)CSc3nc(C)cc(C)c32)CC1 | 0 | 83.5 | 0 | 0 | 0 | 0
CC1CCCC(C)N1C(=C(Cl)Cl)C(=C1SCCS1)[N+](=O)[O-] (stereo not drawn) | - | 0 | - | - | - | -
O=C1CC(c2cc(Br)ccc2F)c2cc3c(cc2N1)CCC3 (stereo not drawn) | 0 | 0 | 0 | - | 0 | 82
